Data taken from PubChem BioAssay (Tox21).
Where “and” joins values, the source holds several entries; their conditions need not be identical. Identical values can stand only once. Inconclusive results are not listed. Where a call stands in place of a potency, no number is given. Calls of active or inactive are those of the source. The call rests on the fitted dose curve; in most records, active means well fitted activation curve with a large enough effect in the repeat runs; inconclusive means weak or mixed curves, or effect the other way; inactive means no such curve, though single readings can be large or run the other way.

test: qHTS assay to identify small molecule agonists of the retinoic acid receptor (RAR) signaling pathway (AID 1159553); details: C3RL4 RARE luciferase reporter, agonist, 6 h; series mostly up to 73.3 µM
Description: National Center for Advancing Translational Sciences [NCATS] NIH Chemical Genomics Center [NCGC] U.S. Environmental Protection Agency [EPA] National Institutes of Environmental Health Sciences [NIEHS] National Toxicology Program [NTP] Assay overview: All-trans Retinoic acid (atRA) is the potent natural metabolite of retinol and plays an important role in normal embryonic development and maintenance of cellular phenotype in adult animals. atRA is the activating ligand for the retinoic acid receptors (RARs) which form heterodimers with retinoid X receptors (RXRs) on the retinoic acid response element (RARE). Through activation of the RAR/RXRs nuclear receptors, atRA regulates the transcription of a large number of protein-coding genes and regulatory RNAs. Intracellular levels of atRA are controlled by the retinol signaling pathway (RSP) that regulates the biosynthesis and catabolism of atRA to maintain physiological levels. Chemicals that interfere with the RSP can cause abnormal intracellular levels of atRA and therefore are potential developmental toxicants. To assess compounds for the potential adverse effect on embryonic development through interfering with retinol signaling, a cell-based RARE luciferase reporter gene assay was used. C3RL4 cell line (OARSA/CFSAN/FDA, Laurel, MD) was used to screen Tox21 10K compound library for identifying activators of the RSP.
Assay Protocol Summary: C3RL4 cells were seeded at 1,000/well in 5 uL of assay medium into white solid 1,536-well tissue culture plates (Greiner Bio-One North America Inc. Monroe, NC) using a Multidrop Combi (Thermo Scientific, Waltham, MA) dispenser. After incubation at 37 C and 5% CO2 for an overnight, 23 nL of compounds dissolved in DMSO, positive control or DMSO only were transferred by a Pintool station (Kalypsys, San Diego, CA). After 6 hr incubation at 37 C and 5% CO2, 5 uL of Amplite Luciferase reagent (AAT Bioquest Inc. Sunnyvale, CA) was added to each assay plate using a Flying Reagent Dispenser (FRD) (Aurora Discovery, San Diego, CA). Luminescence was quantified on a ViewLux plate reader (PerkinElmer, Waltham, MA) after 30 min incubation at room temperature.
Potency means the concentration at half of the fitted maximal effect.

Row | SMILES | Potency
1 | FC(F)(F)c1cccc(C2=CCN(CCc3ccc4ccccc4c3)CC2)c1 | inactive
2 | CC(=O)Nc1ccc2c(c1)Cc1ccccc1-2 | 6.21 µM (active)
3 | CC(C)(O)c1cnn2c(-c3ccc(F)c(-c4c(F)cccc4C#N)c3)cnc2n1 | inactive
4 | O=C(O)COc1nc(Cl)c(Cl)cc1Cl | inactive
5 | COC(=O)N(C(=O)N1CO[C@@]2(C(=O)OC)Cc3cc(Cl)ccc3C2=N1)c1ccc(OC(F)(F)F)cc1 | inactive
6 | FC(Cl)(Cl)Cl | inactive
7 | N#CNC#N | inactive
8 | c1ccc2cc3c(cc2c1)-c1cccc2cccc-3c12 | inactive
9 | Nc1ccccc1C(=O)OC/C=C/c1ccccc1 | 1.22 µM (active)
10 | CCN | inactive
11 | CC(C)(C)OO | inactive
12 | ClC(Cl)=C(c1ccc(Cl)cc1)c1ccc(Cl)cc1 | inactive
13 | O=C(Nc1ccc2[nH]ccc2c1)c1cc2cc(F)ccc2n1Cc1cccc(F)c1 | inactive
14 | CCOP(=S)(OCC)OC(Cl)C(Cl)(Cl)Cl (stereo not given) | inactive
15 | CCOC(=O)CC(=O)CCl | inactive
16 | CCCCCCCCCCCCCCC(Br)C(=O)O (stereo not given) | inactive
17 | ClC1=C(Cl)C2(Cl)C3C(Cl)C=CC3C1(Cl)C2(Cl)Cl (stereo not given) | inactive
18 | CCOP(=O)(NC(C)C)Oc1ccc(SC)c(C)c1 (stereo not given) | inactive
19 | O=c1c(C2CC(c3ccc(-c4ccc(Br)cc4)cc3)Cc3ccccc32)c(O)sc2ccccc12 (stereo not given) | inactive
20 | O=c1oc2ccccc2c(O)c1Cc1c(O)c2ccccc2oc1=O | inactive

Row | SMILES | Potency
21 | O=c1[nH]c2ccccc2n1CCCN1CCC(n2c(=O)[nH]c3cc(Cl)ccc32)CC1 | inactive
22 | O=C1NCN(c2ccccc2)C12CCN(CC1COc3ccccc3O1)CC2 (stereo not given) | inactive
23 | CC(C)[C@H](C(=O)OC(C#N)c1cccc(Oc2ccccc2)c1)c1ccc(OC(F)F)cc1 (stereo not given in full) | inactive
24 | Oc1ccc(C(=C(Cl)Cl)c2ccc(O)cc2)cc1 | inactive
25 | Oc1c(Br)c(Br)c(Br)c(Br)c1Br | inactive
26 | Clc1ccc(C(Cl)(Cl)Cl)c(Cl)c1 | inactive
27 | CCOCn1c(-c2ccc(Cl)cc2)c(C#N)c(Br)c1C(F)(F)F | inactive
28 | CC(=O)C(Cl)(Cl)Cl | inactive
29 | Cc1cc(N=Nc2ccccc2C)ccc1N | 864 nM (active) and 1.22 µM (active)
30 | CCOCCOC(C)=O | inactive
31 | Fc1cccc(Cl)c1CCl | inactive
32 | O=C1c2ccccc2C(=O)C1C(=O)C(c1ccccc1)c1ccc(Cl)cc1 (stereo not given) | inactive
33 | Clc1ccc(-c2ccc(Cl)c(Cl)c2Cl)c(Cl)c1Cl | inactive
34 | C=CCC1=C(C)C(OC(=O)C2C(C=C(C)C)C2(C)C)CC1=O (stereo not given) | inactive
35 | CCCSP(=O)(OCC)SCCC | inactive
36 | O=C(CCCN1CCC2(CC1)C(=O)NCN2c1ccccc1)c1ccc(F)cc1 | inactive
37 | O=C(O)C1C2CCC(O2)C1C(=O)O (stereo not given) | inactive
38 | C[C@@H]1O[C@@H](O[C@H]2C[C@@H](O)[C@]3(CO)[C@H]4[C@H](O)C[C@]5(C)[C@@H](C6=CC(=O)OC6)CC[C@]5(O)[C@@H]4CC[C@]3(O)C2)[C@H](O)[C@H](O)[C@H]1O | inactive
39 | CC(C)OS(C)(=O)=O | inactive
40 | COc1ccc(OC)c(CC(C)N)c1 (stereo not given) | inactive
